This note sets out measurements from PubChem BioAssay (NCI).

About 83,000 compounds went through this panel and 20% of them were active in at least one assay; those are over-represented in the sample as a whole.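 Interpretation: 100, growth as untreated; towards 0, rising growth inhibition; 0, no net growth; 0 to -100, cell death. Compounds scoring below 10 were considered active.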 Calls of active or inactive are those of the source.

The subject of the assay is HS 578T breast. Put plainly: NCI-60 one-dose screen, 48 h (100 = growth as untreated, 0 = no growth, -100 = all killed). Conditions: 10 µM. The method, then:
Growth inhibition of the HS 578T human tumor cell line is measured as a screen for anti-cancer activity. Cells are grown in 96 well plates and exposed to the test compound for 48 hours. Compounds are tested at a single concentration, which is 10^-5 M for most compounds. The reported endpoint is percent growth (GI% or GIPRCNT), where numbers from 0 - 100% represent growth inhibition, and numbers from -100% - 0 represent cell death. For example, a value of 40 represents 60% growth inhibition. A value of 0 means no net growth occurred over the course of the experiment. A value of -40 indicates 40% of cells at the beginning of the experiment died by the end of the experiment. A value of -100 means all cells are dead at the end of the experiment.
NCI-60 Human Tumor Cell Lines Screen was performed using the standard one-dose NCI protocol, which is described in more detail at https://dtp.cancer.gov/discovery_development/nci-60/default.htm.
Compounds with GIPRCNT values below 10 were considered active. Activity score was based on GIPRCNT using the following formula: […]
Score is 0 for GIPRCNT values of 100 or above, 50 for GIPRCNT values of 0, and 100 for GIPRCNT values of -100.
Consider `O=c1oc2ccccc2cc1-c1csc(N=Nc2c(O)[nH]c3ccc(Br)cc23)n1`, for which the growth is 33.7% (inactive).

On to `Cc1ccc(-c2ccc(SCC(=O)Nc3ccc(S(N)(=O)=O)cc3Br)nn2)cc1`, for which the growth was 31.9% (inactive).

As to `COc1ccc(CN2[C@H](C(=O)NCc3ccc(C(=O)NO)cc3)Cc3c([nH]c4ccccc34)[C@H]2C2CC2)cc1`, the growth is 32.6% (inactive).

Take `N#Cc1c(NC(=O)c2ccc(C(F)(F)F)cc2)sc2c1CCC(=O)C2`: the growth is -27.1% (active).

As for `COc1ccc(-c2cc(C(=O)N=Nc3c(O)[nH]c4ccc(F)cc34)c3ccccc3n2)cc1`, the growth was 74% (inactive).

For the compound `CN1CCN(c2ccc(Nc3nc(NCCCNC(=O)c4ccc(F)cc4)c4sccc4n3)cc2)CC1`, the growth is 84.1% (inactive).

Regarding `O=C1NC(=NC23CC4CC(CC(C4)C2)C3)N/C1=C\c1ccc2ncccc2n1`, the growth was -24.3% (active).

Turning to `COc1ccc(CCN2C(=O)/C(=C/c3csc(C#N)n3)SC2=S)cc1`, the growth is 16.9% (inactive).

For the compound `O=c1oc2ccc(-c3ccc(F)cc3F)cc2c(=O)n1-c1ccc(Cl)c(C(F)(F)F)c1`, the growth is -0.864% (active).

In the case of `CN1CCc2c(sc3ncnc(N/N=C/c4cn(-c5ccccc5)nc4-c4ccc(Cl)cc4)c23)C1`, the growth was 46.6% (inactive).

For `Cc1ccc(/C=C/C(=O)c2ccc(S(=O)(=O)NCCNc3nc(Nc4ccc(F)cc4)nc(N(C)C)n3)cc2)cc1`, the growth was 68.8% (inactive).

Take `CN1C(=O)N(C)C2SC(N/N=C/C=C/c3ccccc3)=NC21` (stereo not given): the growth was 89.7% (inactive).

With `N#Cc1ccc(-c2nn(-c3ccc(C(=O)O)cc3)cc2CNc2ccc(Cl)cc2)cc1`, the growth was 88.6% (inactive).

`Cc1ccc(S(=O)(=O)c2nc(-c3ccccc3)oc2S(=O)(=O)CC(=O)N2CCCC2)cc1`: the growth was 20.5% (inactive).

As for `COC[C@@H](CC(C)C)N=C1N/C(=C\c2ccc3ncsc3c2)C(=O)N1C`, the growth was 15.4% (inactive).

In the case of `CC(C)C1=C[C@@]23CC[C@@H]4[C@](C)(CCC[C@]4(C)C(=O)NCc4ccccc4)[C@H]2C[C@@H]1[C@H]1C(=O)CCC(=O)[C@H]13`, the growth is 63.1% (inactive).

For the compound `C=C1CC[C@H](C(=C)C)[C@H]2C=C(C)C(=O)C3=C(C(=O)[C@@](C)(O)C3)[C@H]12`, the growth was -13.1% (active).

As to `C/C(=C\CSc1ccccc1C(=O)O)CCCC(C)CCCC(C)CCCC(C)C` (stereo not given), the growth is 56% (inactive).

`CCOC(=O)CNC(=O)CN(Cc1ccccc1)C(=O)[C@@]1(C)CCC[C@]2(C)[C@H]3CC4C(C(C)C)=C[C@]3(CC[C@H]21)[C@@H]1C(=O)CCC(=O)[C@H]41`: the growth is 52.6% (inactive).

As to `COc1ccc(-c2cc(C(=O)N=Nc3c(O)[nH]c4ccccc34)c3ccccc3n2)cc1`, the growth was 31.1% (inactive).

For the compound `Cc1cc(=O)oc2cc(OCCCCOc3ccc(/C=C/C(=O)Nc4ccc(F)c(Cl)c4)cc3)ccc12`, the growth is 111% (inactive).

For the compound `[2H]C([2H])([2H])Oc1ccc2ncc(C#Cc3cncc(C(=O)Nc4ccc(CN5CCN(C)CC5)c(C(F)(F)F)c4)c3)n2n1`, the growth was -47.9% (active).

Turning to `O=C(Nc1ccc(Cl)c([N+](=O)[O-])c1)Nc1ccc(Cl)c([N+](=O)[O-])c1`, the growth is 45.1% (inactive).

Regarding `CCN(CC)CCOc1ccc(C(=C(C)c2ccccc2)c2ccc(OCCN(CC)CC)cc2)cc1`, the growth was -8.15% (active).

With `COc1ccc(CCN2C(=O)/C(=C/c3csc(C#N)n3)SC2=S)cc1OC`, the growth was 66.3% (inactive).

Turning to `Nc1nc(Nc2ccc(Cl)cc2)nn1Cc1cccc(Br)c1`, the growth is 18.2% (inactive).

As for `COc1cc2c(cc1OC)CN(CCCCOc1cc(O)c3c(=O)cc(-c4ccccc4)oc3c1)CC2`, the growth was 74.2% (inactive).

Turning to `N#Cc1ccc(NC(=O)CSc2ccc(-c3ccc(Br)cc3)nn2)cc1`, the growth was 72.9% (inactive).

Consider `O=C(NO)c1ccc(CN2CCN(c3nc(-c4ccccc4)c4ccccc4n3)CC2)cc1`, for which the growth was 49.1% (inactive).

For `Cc1noc2c(Cc3ccc([N+](=O)[O-])cc3)nn(CC(=O)N/N=C/c3ccc(Cl)cc3)c(=O)c12`, the growth was 10% (inactive).

For `COc1cc2c3c(n(CCCn4ccnc4)c(=O)c2cc1OC)-c1nc2c(cc1C3=O)OCO2`, the growth is 119% (inactive).

In the case of `CC(=C(c1ccc(OCCCN(C)C)cc1)c1ccc(OCCCN(C)C)cc1)c1ccccc1`, the growth is -71.2% (active).

`COc1ccc(C(=O)/C=C/c2cc(C(F)(F)F)cc(C(F)(F)F)c2)cc1S(N)(=O)=O`: the growth is -12.8% (active).

In the case of `COC1=C[C@@]23CCC(=O)N2CCc2cc4c(cc2[C@H]3[C@H]1OC(=O)C(C)(C)O)OCO4`, the growth is 98.1% (inactive).

As to `O=C(CNc1nc(-c2ccccc2)cs1)Nc1ccc(Cl)cc1[N+](=O)[O-]`, the growth is -18.3% (active).

`CC(=O)Nc1nc(-c2ccc(N3CCN(C)CC3)c(NS(=O)(=O)c3ccc(C(F)(F)F)cc3)c2)cs1`: the growth was 38.6% (inactive).

Regarding `COc1cccc(COc2ccc(/C=C3\Oc4cc(O)ccc4C3=O)cc2)c1`, the growth was -7.04% (active).

Consider `O=C1Nc2ccc(Cl)cc2/C1=C/c1ccc(OCc2ccc(Br)cc2F)cc1`, for which the growth is -0.705% (active).

Take `CC1(C)[C@@H](NCO)CC[C@]2(C)[C@H]3C(=O)C=C4[C@@H]5C[C@](C)(CO)CC[C@]5(C)CC[C@@]4(C)[C@]3(C)CC[C@@H]12`: the growth is 44% (inactive).

For `COc1ccccc1NCc1ccc(CO)n1-c1ccc(C)cc1`, the growth was 98% (inactive).
